Reference: PubChem BioAssay (Tox21)
Results filed as inconclusive are left out. Values without a mark were called inactive. Active and inactive are the calls of the source. The call rests on the fitted dose curve; in most records, active means well fitted cell-killing curve with a large enough effect in the repeat runs; inconclusive means weak or mixed curves, or effect the other way; inactive means flat fitted curve, though single readings scatter.

Experiment: cAMP Responsive Elements (CRE) small molecule antagonists, cell-based qHTS assay: qHTS cell viability counter screen (AID 2060913); further: nearly all actives have a fitted effect of over 40% in size
Details: CRE-bla HEK293T viability, CellTiter-Glo luminescence, 5 h; series mostly up to 92.4 µM; viability change, negative = cytotoxic: at the top concentration
Description: U.S. Tox21 Program National Center for Advancing Translational Sciences [NCATS] Division of Preclinical Innovation [DPI] U.S. Environmental Protection Agency [EPA] National Institutes of Environmental Health Sciences [NIEHS] National Toxicology Program [NTP] U.S. Food and Drug Administration [FDA] Tox21 Assay Overview: CREB (cyclic-AMP Responsive Element Binding Protein) is a cellular transcription factor. It binds to certain DNA sequences called cAMP Responsive Elements (CRE) and regulates the transcription of the genes. […] This cell line can be used to find agonists/antagonists of the cyclic AMP signaling pathway. The activation of the report gene under culture conditions can be detected by fluorescence intensity. This cell line has been used to screen the Tox21 10K compound library to identify agonists that induce oxidative stress. The cytotoxicity of the Tox21 compound library against the CRE-bla cell line was tested in parallel by measuring the cell viability using CellTiter-Glo assay (Promega, Madison, WI) in the same wells.
Tox21 Assay Protocol Summary: CRE-bla Hek 293T cells were suspended in assay medium (DMEM containing 10% dialyzed FBS, 0.1 mM NEAA, 1 mM sodium pyruvate and 25 mM HEPES) and dispensed at 2,000 cells/4 uL /well into 1536-well black wall/clear bottom plates using a Multidrop Combi (ThermoFisher Scientific, Waltham, MA) dispenser. After the assay plates were incubated at 37 C/5% CO2 for 18 hrs, 23 nL of compounds dissolved in DMSO, positive controls or DMSO only was transferred to the assay plate by a pintool workstation (Kalypsys, San Diego, CA), followed by addition of 1 uL of 1.25uM NKH477 (0.25 uM as final concentration) in assay medium using a Flying Reagent Dispenser (Aurora Discovery, San Diego, CA). The plates were incubated at 37 C and 5% CO2 for 3 hrs. Then 1 uL of LiveBLAzer B/G FRET substrate (Invitrogen, Carlsbad, CA) was added to each well using Bioraptr Flying Reagent Dispenser (FRD, Aurora Discovery, San Diego, CA). The plates were incubated at room temperature for 2 h, then fluorescence intensities were measured using an Envision plate reader (PerkinElmer, Shelton, CT) at Excitation 405nm, Emission 460nm and 530nm. The % activity was determined from the ratio of 460nm/530nm. For cell viability readout that measures cytotoxicity, 4 uL /well of CellTiter-Glo reagent was added into the assay plates using Bioraptr FRD. After 30 min incubation at room temperature, the luminescence intensity in the assay plates was measured using a ViewLux (PerkinElmer, Shelton, CT) plate reader.
On the % scale 0 is the no-effect control and ±100 the full control effect.

| SMILES | viability change, negative = cytotoxic | Potency |
| --- | --- | --- |
| CCOC(=O)Oc1ccc(CCNC(=O)[C@H](CCSC)NC(C)=O)cc1OC(=O)OCC | -1.42% [at 42.5 µM] | – |
| O=c1[nH]sc2cc(Cl)ccc12 | 7.05% [at 42.5 µM] | – |
| CCCCCCC(=O)OCC | -4.6% | – |
| CC1=CCC(C(C)(C)O)CC1 (stereo not given) | – | inactive |
| C/C=C/C(=O)N(CC)c1ccccc1C | – | inactive |
| CC1CCC(CO)CC1 (stereo not given) | -2.49% | – |
| CCC1Nc2cc(Cl)c(S(N)(=O)=O)cc2S(=O)(=O)N1 (stereo not given) | -1.54% [at 42.5 µM] | – |
| O=C(O)C1(C(=O)Nc2ccc(Cl)cc2Cl)CC1 | -10.4% | – |
| CCCCC(CC)C(=O)O (stereo not given) | – | inactive |
| CCN(CCCc1ccccc1)CCCc1ccccc1 | -0.185% [at 42.5 µM] | – |
| N#C/C(=C1\SCC(c2ccccc2Cl)S1)n1ccnc1 (stereo not given) | -0.17% [at 42.5 µM] | – |
| CN(C)CCOC1=Cc2ccccc2Sc2ccc(Cl)cc21 | -1.17% [at 42.5 µM] | – |
| C[N+]1([O-])CCOCC1 | -10.5% | – |
| Nc1nc(CC(=O)O)cs1 | -7.47% | – |
| CCCCC(C)C(=O)O (stereo not given) | 2.82% | – |
| CCCCCOc1ccc(C2SC(=O)NC2=O)cc1OCC (stereo not given) | -0.301% [at 42.5 µM] | – |
| OC[C@@H](O)C(O)[C@@H](O)CO (stereo not given in full) | 5.53% | – |
| NCCCC(O)(P(=O)(O)O)P(=O)(O)O | -0.546% [at 42.5 µM] | – |
| CN(C/C=C/C#CC(C)(C)C)Cc1cccc2ccccc12 | -5.7% [at 42.5 µM] | – |
| CC(C)CO | 4.9% | – |

| SMILES | viability change, negative = cytotoxic | Potency |
| --- | --- | --- |
| Oc1ccc(OCc2ccccc2)cc1 | – | inactive |
| CC(C)(N=C=O)c1cccc(C(C)(C)N=C=O)c1 | – | inactive |
| C1OCOCO1 | 16.2% | – |
| CC[C@H]1OC(=O)[C@H](C)[C@@H](O[C@H]2C[C@@](C)(OC)[C@@H](O)[C@H](C)O2)[C@H](C)[C@@H](O[C@@H]2O[C@H](C)C[C@H](N(C)C)[C@H]2O)[C@](C)(O)C[C@@H](C)CN(C)[C@H](C)[C@@H](O)[C@]1(C)O | -2.24% [at 42.5 µM] | – |
| COc1cc([C@@H]2c3cc4c(cc3[C@@H](O[C@@H]3O[C@@H]5CO[C@@H](C)O[C@H]5[C@H](O)[C@H]3O)[C@H]3COC(=O)[C@H]23)OCO4)cc(OC)c1O | 0.199% | – |
| CCCCCCCCCCCCCO | – | inactive |
| CCOC(=O)COC(=O)c1ccccc1C(=O)OCC | -2.98% | – |
| CCOC(=O)c1ccccc1 | 0.202% | – |
| Nc1ccc2ccccc2c1S(=O)(=O)O | -7.46% | – |
| Nc1nc(Cl)nc2c1ncn2[C@@H]1O[C@H](CO)[C@@H](O)[C@@H]1F | -1.32% [at 42.5 µM] | – |
| O=C1CCc2cc(OCCCCc3nnnn3C3CCCCC3)ccc2N1 | -1.87% [at 42.5 µM] | – |
| Cc1nnc(SCC2=C(C(=O)O)N3C(=O)[C@@H](NC(=O)Cn4cnnn4)[C@H]3SC2)s1 | -0.476% [at 42.5 µM] | – |
| Brc1c2ccccc2c(Br)c2ccccc12 | -0.61% [at 8.39 µM] | – |
| CCN(CC)CCNC(=O)COc1ccc(OC)cc1 | -0.473% [at 42.5 µM] | – |
| O=C1CC2(CCCC2)CC(=O)N1 | 2.69% [at 42.5 µM] | – |
| COc1cc(S(=O)(=O)Nc2ccccc2)c(OC)cc1N | 3.87% | – |
| C=CC(=O)OCC1CC2CC1C1CCC(COC(=O)C=C)C21 (stereo not given) | 14.4% | – |
| CC1OCCC1=O (stereo not given) | 3.72% | – |
| NNC(=O)c1ccncc1 | – | inactive |
| O=C(CCCCCCC(=O)Nc1ccccc1)NO | 3.91% [at 42.5 µM] | – |
